Hits are enriched below; roughly 3.4% of the tested compounds scored in any of these assays.
PLCb3 inh: human PLC-beta3 inhibitors, primary screen, biochemical, fluorescence; 370,000 compounds, 0.18% hits; Purified PLC-beta3, fluorogenic substrate; AID 720704, 2013; 1-phosphatidylinositol 4,5-bisphosphate phosphodiesterase beta-3 (Homo sapiens), Q01970; inhibition, % at 12.2 µM; in the data active = inhibition above about 11%;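 also: 0% = median of compound wells on plate and 100% = full blocker control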
proKLK7 act: proKLK7 zymogen activators, primary screen, biochemical, fluorescence intensity | Kallikrein-7 (Homo sapiens), P49862 | purified proKLK7, EDANS-DABCYL substrate fluorescence; 100% is mature enzyme control, 0% vehicle | activation, % at 7 µM | 370,000 compounds, 0.9% hits;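 active = activation above the mean of all tested compounds plus 3 SD, computed per campaign excluding outliers beyond control limits, cut at about 13% in these data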
ADAM10 inh: human ADAM10 inhibitors, primary screen, biochemical, QFRET, HTS; inhibition, % at 7 µM; recombinant ADAM10, EDANS/DABCYL FRET peptide cleavage, 3 h; 370,000 compounds, 0.62% hits;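 active = inhibition above a per-campaign cutoff equal to the mean of compounds falling between control-based bounds plus 3 SD, cut at about 20% in these data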;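 also: 0% = DMSO wells while the 100% control is not disclosed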
ADAM17 inh: ADAM17 inhibitors, primary screen, biochemical, QFRET | 370,000 compounds, 0.83% hits | AID 720648, 2013 | Disintegrin and metalloproteinase domain-containing protein 17 (Homo sapiens), P78536 | recombinant ADAM17, EDANS/DABCYL FRET peptide cleavage | inhibition, % at 6.95 µM;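 active = inhibition above the mean of compounds lying between control limits plus 3 SD, set per campaign, cut at about 8.5% in these data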;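 also: 0% = DMSO-only wells as the low control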
HGIII-sPLA2 inh: human group III sPLA2 inhibitors, primary screen, biochemical, QFRET, BODIPY PC-A2 liposome substrate | Group 3 secretory phospholipase A2 (Homo sapiens), Q9NZ20 | QFRET BODIPY PC-A2 liposome hydrolysis, fluorescence | inhibition, % at 12.2 µM | 370,000 compounds, 0.56% hits | AID 743126, 2013;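 active = inhibition above mean plus 3 SD of compounds lying within the high and low control bounds, cut at about 19% in these data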;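 also: 0% = median of test compound wells and 100% = no enzyme DMSO wells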
Target sequence (Q9NZ20 whole entry, looked up): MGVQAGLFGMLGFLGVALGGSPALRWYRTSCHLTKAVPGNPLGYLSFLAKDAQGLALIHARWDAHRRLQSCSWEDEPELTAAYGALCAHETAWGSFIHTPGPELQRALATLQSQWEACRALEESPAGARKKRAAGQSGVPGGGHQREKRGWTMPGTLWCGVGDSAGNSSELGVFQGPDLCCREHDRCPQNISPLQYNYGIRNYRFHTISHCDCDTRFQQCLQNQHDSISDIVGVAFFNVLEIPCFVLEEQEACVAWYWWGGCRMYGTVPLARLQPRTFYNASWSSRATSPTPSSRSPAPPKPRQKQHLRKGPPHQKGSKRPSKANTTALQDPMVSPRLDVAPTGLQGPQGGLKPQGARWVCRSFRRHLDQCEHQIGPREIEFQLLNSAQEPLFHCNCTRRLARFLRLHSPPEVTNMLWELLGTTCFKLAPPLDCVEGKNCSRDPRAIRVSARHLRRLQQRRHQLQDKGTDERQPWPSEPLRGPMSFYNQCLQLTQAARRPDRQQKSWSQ
PLC-gamma1 inh: PLC-gamma1 enzyme inhibitors, primary screen, biochemical, fluorescence, purified enzyme | fluorogenic substrate | inhibition, % at 12.2 µM | 370,000 compounds, 0.84% hits | AID 720700, 2013; in the data active = inhibition above about 9.5%
ADAM10 confirm: human ADAM10 inhibitors, confirmation, biochemical, QFRET, triplicate; shares compounds with ADAM10 inh; ADAM10 QFRET peptide cleavage, EDANS fluorescence; inhibition, % at 6.95 µM; 2,100 compounds, 1% hits; AID 743208, 2013;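 active = inhibition above about 20% chosen separately for each screening run, limit read from the data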;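 also: 0% = DMSO wells and 100% = marimastat wells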
ADAM17 counter: ADAM17 inhibitors, counter-screen for ADAM10 exosite inhibitor project, biochemical, QFRET, high throughput; AID 743214, 2013; 2,100 compounds, 0.5% hits; ADAM17 QFRET peptide cleavage, EDANS fluorescence; inhibition, % at 6.95 µM; shares compounds with ADAM10 inh;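 active = mean triplicate inhibition above the solvent-only control wells' mean plus 3 SD, cut at about 12% in these data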;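 also: 0% = DMSO wells and 100% = marimastat wells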
ADAM10 counter: ADAM10 inhibitors, counter-screen for ADAM17 exosite inhibitor project, biochemical, FRET, human ADAM10; shares compounds with ADAM17 inh; recombinant ADAM10, EDANS/DABCYL FRET peptide cleavage, 3 h; inhibition, % at 6.95 µM; 2,900 compounds, 47% hits; AID 743256, 2014;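 active = mean inhibition over the triplicate runs exceeds the activity threshold set in the earlier primary screen, cut at about 20% in these data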;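 also: 0% = DMSO wells and 100% = marimastat wells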
ADAM17 confirm: ADAM17 inhibitors, hit retest, confirmation, biochemical, QFRET peptide cleavage; 2,900 compounds, 65% hits; recombinant ADAM17, EDANS/DABCYL QFRET peptide cleavage; AID 743257, 2014; inhibition, % at 6.95 µM; shares compounds with ADAM17 inh;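 active = mean inhibition across replicates above the hit cutoff set in the primary screen, cut at about 8.5% in these data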;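 also: 0% = DMSO wells and 100% = marimastat wells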
Numbers without * were called inactive; i = inactive; x = no result given.

SMILES	PLCb3 inh	proKLK7 act	ADAM10 inh	ADAM17 inh	HGIII-sPLA2 inh	PLC-gamma1 inh	ADAM10 confirm	ADAM17 counter	ADAM10 counter	ADAM17 confirm
O=C(N[C@@H](Cc1ccccc1)C(=O)OCc1ccccc1)c1nc[nH]c1C(=O)N1CCc2ccccc2C1	1	0	20*	9.3*	-24	-3	3	2	x	x
O=C(C(=O)N1CCN(C(=O)C2CCC2)CC1)c1cccc(C(F)(F)F)c1	5	0	1	0	-1	2	x	x	x	x
CCOc1cc2[nH]c(=S)n(CCOC)c(=O)c2cc1OCC	4	0	3	-1	6	3	x	x	x	x
O=C1OCCN1C(=O)[C@H]1[C@H](c2ccc([N+](=O)[O-])cc2)C(c2cccc(Cl)c2)=NN1c1ccc(Br)cc1	-11	1	24*	6	-17	-11	14	5	x	x
COC(=O)c1ccc(N2CCC(c3cc(-c4ccc(OC)cc4)n[nH]3)CC2)c([N+](=O)[O-])c1	4	0	29*	12*	-34	6	11	3	35*	18*
O=C(CSc1nnc(-c2ccncc2)n1-c1ccccc1)Nc1cccc2ccccc12	4	0	2	2	4	1	x	x	x	x
CN(C(=O)Nc1ccc(Cl)cc1Cl)[C@H]1c2cc(Br)ccc2OC[C@H]1CO	9	1	27*	15*	-11	8	4	1	28*	12*
CCc1c(-c2ccc(F)cc2F)ncn1CCc1ccccc1OC	7	1	7	1	2	3	x	x	x	x
COc1ccc(NC(=O)C2(C)Cc3c(-c4cccc(C(F)(F)F)c4)ccnc3O2)cn1 (configuration not stated)	7	0	26*	12*	-17	3	1	0	16	12*
O=C(OCc1csc(Nc2ccccc2)n1)c1ccc(Cl)cc1	4	-1	24*	12*	-10	-1	11	4	45*	18*
CCOC(=O)C1CCN(c2cc3c(cc2NC(=O)c2ccc(OC)c(OC)c2)n(C)c(=O)n3C)CC1	-122	4	-25	-8	3	-79	x	x	x	x
C#CCN1CC(COc2ccccc2)Oc2cccc(Oc3ccc(C(C)C)cc3)c2S1(=O)=O (configuration not stated)	-2	0	-9	-3	4	-2	x	x	x	x
Fc1cccc(Cl)c1CSc1nnc(CNc2ccccc2)o1	4	1	24*	14*	-27	4	0	0	12	7
CCN(Cc1ccccc1)C(=O)C1CCCN(c2ncccn2)C1 (configuration not stated)	-8	1	-24	-6	1	-9	x	x	x	x
COC(=O)[C@H](C(C)C)N(Cc1cn(Cc2ccc(C)cc2)nn1)S(=O)(=O)c1ccc(F)cc1Br	4	0	2	2	-3	2	x	x	x	x
Oc1ccccc1C1SC(c2ccccc2O)SC(c2ccccc2O)S1 (configuration not stated)	1	1	35*	11*	-26	6	8	3	42*	23*
CC(=O)OCc1nc2ccccc2s1	2	0	-3	0	-1	0	x	x	x	x
CC(CCN1CCC(C(O)(c2ccccc2)c2ccccc2)CC1)Oc1cc(F)cc(F)c1 (configuration not stated)	2	0	-4	-1	-9	1	x	x	x	x
CC(C)OCCCn1c(=NC(=O)c2ccncc2)c(C#N)cc2c(=O)n3ccccc3nc21	-18	-1	-68	-15	11	-13	x	x	x	x
N#Cc1cccc(NC(=O)OC2CC3CC2[C@H]2CCCCN2[C@H]3Cc2ccccc2)c1 (some centres not stated)	-2	0	5	2	-7	2	x	x	x	x
NC(=O)[C@H]1CC2(CC(c3cccc(NC(=O)CC(c4ccccc4)c4ccccc4)c3)=NO2)CN1C(=O)CC(c1ccccc1)c1ccccc1 (some centres not stated)	0	0	31*	16*	-38	1	13	4	33*	19*
O=C(NCc1ccccc1)c1onc(CSc2ccccc2)c1C(=O)NCC1CC1	-3	0	25*	12*	-23	-1	7	3	41*	22*
NC(=O)[C@@H]1CC2(CC(c3cccc(NC(=O)CC(c4ccccc4)c4ccccc4)c3)=NO2)CN1C(=O)c1ccc(Cl)cc1 (some centres not stated)	-1	1	23*	11*	-59	2	14	4	45*	21*
Nc1ccc(-c2nc3ccccc3[nH]2)cc1	-31	1	i	-131	12	-26	x	x	x	x
C=CCN1C(=O)/C(=C2/Sc3ccc(OC)cc3N2C)SC1=NCc1ccccc1	-4	0	-8	-7	-2	4	x	x	x	x
Cc1cc2c(nc1C)CCCN2S(=O)(=O)c1cccs1	-2	0	-7	-2	1	-4	x	x	x	x
CC1(Cc2ccc(C(F)(F)F)o2)C(=O)Nc2ccc(-c3cccc(C(F)(F)F)c3)cc21 (configuration not stated)	-1	1	28*	17*	-1	3	14	5	32*	21*
O=C(Nc1cccc2c1[nH]c(=O)c1ccccc12)C(F)(F)F	-29	-1	-23	-6	18	-16	x	x	x	x
CC(C)(C)c1ccc(OCCCC(=O)NNC(=O)c2ccccc2O)cc1	-20	-4	-25	-5	18	-14	x	x	x	x

Source: PubChem BioAssay
